Compounds without any hit were thinned out: in the full panel of roughly 83,000, 20% have a hit.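 Single-dose data. Exposure time 48 hours. Values below 10 considered active.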 Active and inactive are the calls of the source.
How the values were obtained:
Test in all cases: NCI-60 one-dose screen, 48 h (100 = growth as untreated, 0 = no growth, -100 = all killed)
Conditions in all cases: 10 µM unless noted
[1] = test system: RPMI-8226 leukemia
[2] = test system: OVCAR-8 ovarian
[3] = test system: OVCAR-5 ovarian
[4] = test system: SK-OV-3 ovarian
[5] = test system: IGROV1 ovarian
[6] = test system: OVCAR-3 ovarian
[7] = test system: HS 578T breast
[8] = test system: NCI/ADR-RES ovarian
[9] = test system: OVCAR-4 ovarian

Measured: growth

O=C(Nc1ccc2c(c1)OCO2)C(=O)c1c[nH]c2cc(F)ccc12
inactive: [1] 64% | [2] 59% | [3] 77.6% | [4] 59.7% | [5] 59.6% | [6] 50.5% | [7] 50.1% | [8] 47.6%

Cc1ccc(Nc2nnc(-c3ccc(Cl)cc3)o2)c(C)c1
inactive: [1] 89.6% | [2] 95% | [3] 99% | [9] 82.1% | [5] 87.2% | [6] 82.4% | [7] 87.9% | [8] 45.6%

Cc1ccc(-c2cc3nc(C(Cl)Cl)nc(-c4ccccc4C)n3n2)cc1
inactive: [1] 48.1% | [2] 90.5% | [3] 92.7% | [9] 74.9% | [5] 83.7% | [6] 22.4% | [7] 82.2% | [8] 60.3%

Cc1ccc(-c2nc(C#N)c(S(=O)(=O)n3nc(-c4ccccc4)cc3N)o2)cc1
inactive: [1] 83.4% | [2] 90.4% | [3] 106% | [4] 94.8% | [5] 101% | [6] 17.7% | [7] 95.6% | [8] 94.9%

CCN(CC)CCC(CNc1c2ccc(Cl)cc2nc2ccc(OC)cc12)c1ccccc1 (centres undefined)
inactive: [4] 35.3%
active: [1] -23.6% | [2] -15.1% | [3] -9.48% | [5] -10.5% | [6] -30.5% | [7] -27.6% | [8] -1.8%

NC(N)=Nc1nc2ccccc2o1
inactive: [1] 58.2% | [2] 110% | [3] 110% | [9] 110% | [4] 107% | [5] 102% | [8] 95.1%

S=c1[nH]nc(-c2cc3ccc2CCc2ccc(cc2)CC3)n1-c1ccccc1
inactive: [1] 94.5% | [2] 102% | [3] 103% | [4] 111% | [5] 100% | [6] 104% | [7] 116% | [8] 99.8%

CCNc1nc(S(=O)(=O)CC)nc2ccccc12
inactive: [1] 87.5% | [2] 99.8% | [3] 104% | [4] 96.6% | [5] 104% | [6] 98% | [7] 93.6% | [8] 111%

c1ccc(-c2nc(N3CCNCC3)c3nc(-c4ccccc4)oc3n2)cc1
active: [2] -30.5% | [3] -1.51% | [5] -83.6% | [6] -90.6% | [8] -69.2%
inactive: [7] 88.9%

N#Cc1ccc(N2Cc3ccccc3OC3=C2C(=O)c2c(O)ccc(O)c2C3=O)cc1
inactive: [4] 63.8% | [8] 19.7%
active: [1] 5.99% | [2] 3.86% | [3] -1.88% | [9] -43.4% | [6] -93.2%

Cc1ccc(-c2cc3nc(-c4ccccc4)nc(C(Cl)Cl)n3n2)cc1
active: [2] -25.5% | [3] -27.2% | [9] -46% | [6] -94.5% | [8] -30.7%
inactive: [5] 46%

C=C1C(=O)O[C@H]2[C@H]1CC/C(COC(=O)NCc1ccccc1OC)=C\CC[C@@]1(C)O[C@@H]21
inactive: [1] 25.7% | [2] 10.5% | [3] 73% | [9] 41.7% | [4] 85.8% | [7] 40.1% | [8] 86%
active: [6] -1.44%

O=C1Nc2ccc(Cl)cc2C12Nc1cc(Cl)ccc1S2 (centres undefined)
inactive: [1] 44.3% | [2] 99.2% | [3] 113% | [4] 108% | [6] 72% | [7] 144% | [8] 82.5%

Clc1ccc2c(NC3CCC(NC4CCCCC4)CC3)ccnc2c1 (centres undefined)
inactive: [1] 39.4% | [2] 52.2% | [3] 84.4% | [4] 73.4% | [5] 83.4% | [6] 85.3% | [7] 67.5% | [8] 68%

C=C1CCC2C3(C)COC(c4ccccc4)OC3CCC2(C)C1/C=C/C1=CCOC1=O (centres undefined)
active: [1] -36.8%
inactive: [2] 32.9% | [3] 78.7% | [9] 50% | [4] 72.4% | [5] 30.6% | [8] 26.2%

COc1cccc(/C=C2\Oc3cc(OCCCN4CCCC4)ccc3C2=O)c1
inactive: [1] 61.6% | [2] 91.4% | [3] 89.1% | [4] 109% | [5] 73.6% | [6] 87.2% | [7] 92.5% | [8] 89.1%

O=c1cc/c(=N\Nc2ccccc2)c(=O)/c1=N/Nc1ccccc1
inactive: [1] 18.9% | [2] 109% | [3] 107% | [9] 107% | [4] 109% | [5] 60.1% | [8] 95.2%

CC12CCC3C4(C)COC(c5ccccc5Cl)OC4CCC3(C)C1CC(C1=CCOC1=O)O2 (centres undefined)
inactive: [2] 65.1% | [3] 91.3% | [9] 31.2% | [4] 94.5% | [5] 82.9% | [6] 64.4% | [7] 76.1% | [8] 63.2%

Nc1cc2c(cc1C(=O)c1cccc(F)c1)OCCO2
inactive: [2] 91.1% | [3] 98.2% | [9] 105% | [4] 93.3% | [5] 89.7% | [6] 116% | [7] 111% | [8] 97.9%

CCOC(=O)c1cn2c3c(cc(C)cc3c1=O)C(=O)/C(=C/c1ccccc1)C2
inactive: [1] 110% | [2] 82.1% | [3] 90% | [4] 82.3% | [5] 93.2% | [6] 96.7% | [7] 103% | [8] 93.9%

NC(=S)N/N=C(/CCN1CCCC1)CC(C1=C(O)C2=CCCCC2OC1=O)c1ccccc1 (centres undefined)
inactive: [1] 73.9% | [2] 88.2% | [3] 96.9% | [4] 94.3% | [5] 52.8% | [6] 21.8% | [7] 96.7% | [8] 40.4%

COc1cccc(-c2cc3c(O)cc(C#N)cc3[nH]2)c1
inactive: [1] 36.1% | [2] 106% | [3] 94.7% | [4] 108% | [5] 103% | [6] 114% | [7] 43.6% | [8] 89.2%

O=[N+]([O-])c1ccc(/C=C/C2(CCl)OCCO2)cc1
inactive: [1] 68.5% | [2] 82.4% | [3] 111% | [9] 102% | [4] 103% | [6] 112% | [7] 109% | [8] 98.8%

CCC(=O)OC1=CN2C(=NC(c3ccc(N)cc3)=CC2c2cc(OC)c(OC)c(OC)c2)S1 (centres undefined)
inactive: [1] 17.9% | [2] 36.6% | [3] 77.7% | [4] 68.1% | [5] 65.4% | [6] 24.1% | [7] 49% | [8] 66.9%

CC(C)(C)n1cc(-c2ccnc(NCCNS(=O)(=O)c3ccc(Cl)cc3)c2)c(-c2cccc(O)c2)n1
inactive: [1] 23.8% | [2] 65.1% | [3] 80.9% | [4] 90.4% | [5] 79.1% | [6] 72.5% | [7] 66% | [8] 68.2%

CN(C)c1oc(C2OC2c2ccccc2)nc1C#N (centres undefined)
inactive: [1] 98.3% | [2] 85.4% | [3] 89.6% | [4] 79.2% | [5] 90.6% | [6] 105% | [7] 90.1% | [8] 100%

Reference: PubChem BioAssay (NCI)
